# Bioassay records deposited in PubChem BioAssay by National Center for Advancing Translational Sciences (NCATS).
# In the library only some 2% were active in any assay of this set; here they are far more common.
# NPSR antagonist = antagonists of human neuropeptide S receptor cAMP signaling | Q6W5P4 | CHO-NPSR cells, cAMP TR-FRET, antagonist mode | Potency, µM (series often up to 38.3 µM), without a hit: top-dose activity change, negative = inhibition, hits mostly inhibitors | 220,000 tested, 1% active | AID 1461; also: potency is read from the fitted curve at half-maximal effect; % is scaled to controls: 0 for no effect and ±100 for the full control effect; nearly all actives have a fitted effect of over 50% in size
# Target sequence (Q6W5P4 whole entry, looked up): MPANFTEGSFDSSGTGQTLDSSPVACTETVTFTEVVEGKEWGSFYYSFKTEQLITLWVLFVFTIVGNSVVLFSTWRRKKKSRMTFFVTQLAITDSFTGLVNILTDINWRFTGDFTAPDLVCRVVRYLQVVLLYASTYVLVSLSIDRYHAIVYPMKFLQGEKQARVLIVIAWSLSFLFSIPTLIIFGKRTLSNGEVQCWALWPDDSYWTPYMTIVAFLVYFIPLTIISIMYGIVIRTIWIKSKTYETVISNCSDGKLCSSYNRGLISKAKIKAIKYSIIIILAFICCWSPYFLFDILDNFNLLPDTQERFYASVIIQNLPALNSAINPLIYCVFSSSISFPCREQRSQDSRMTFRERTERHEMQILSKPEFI
# IL2 activator = IL-2 activation | 360,000 tested, 0.065% active | activation, % (series mostly up to about 46 µM) | AID 652025 | IL-2 activation reporter assay, cell-based qHTS; stimulated with anti-CD3/CD4/CD28 beads; in transgenic mouse T cells; in the data active = activation above about 50%; inconclusive = mostly about 30% to 49%; also: 0% is about no effect
#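 Unstimulated transgenic mouse T cells preincubated 60 min with compound, then stimulated with anti-CD3/anti-CD4-coated beads plus anti-CD28 for 18 h at 37 degrees C. IL-2 response read as EGFP and DsRed fluorescence by plate cytometry.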
# PKM2 act = increases activity of human pyruvate kinase M2. Potency, µM (doses to about 57.5 µM), inactives show top-dose activation, actives largely listed as activators. 260,000 tested, 0.34% active. purified PKM2, Kinase-Glo ATP luminescence, activation; response scale: 0% is enzyme alone, no compound; also: potency is read from the fitted curve at half-maximal effect; % is scaled to controls: 0 for no effect and ±100 for the full control effect; nearly all actives have a fitted effect of over 55% in size
#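 Purified hPK-M2 (>95% pure) converted ADP (0.1 mM final) to ATP with 0.5 mM PEP in 50 mM imidazole pH7.2, KCl, MgCl2, Tween 20, BSA; 1 h at room temperature. ATP detected by Kinase-Glo luminescence.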
# ClpP mod = qHTS Assay for Activators of ClpP | ATP-dependent Clp protease proteolytic subunit (Bacillus subtilis (strain 168)), P80244 | purified B. subtilis ClpP, FRET peptide cleavage, 20 min | Potency, µM (series often up to 57.5 µM), without a hit: at the top dose activity change, negative = active | 340,000 tested, 1.9% active | AID 651965, 2013; active = well fitted falling curve with a large enough effect; inconclusive = small, poorly fitted or top-dose-only effect; inactive = no such curve, though single readings can be large or run the other way; also: potency is read from the fitted curve at half-maximal effect; the source files actives as falling curves though it sought activators and does not explain the sign; nearly all actives have a fitted effect of over 65% in size
# Target sequence (P80244 whole entry, looked up): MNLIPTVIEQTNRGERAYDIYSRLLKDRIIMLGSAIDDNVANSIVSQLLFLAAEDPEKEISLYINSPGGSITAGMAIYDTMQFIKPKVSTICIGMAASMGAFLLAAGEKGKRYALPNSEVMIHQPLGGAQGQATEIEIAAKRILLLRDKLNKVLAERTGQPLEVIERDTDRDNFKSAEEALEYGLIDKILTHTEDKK
#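 Purified B. subtilis ClpP, 10 microg/mL final in Tris/HCl pH8 with KCl, BSA, glycerol and Tween-20, cleaved an Abz/nitrotyrosine-quenched decapeptide. Fluorescence (ex 320, em 430) was read at 0 and 20 min at room temperature. Delta was normalized to 5.8 microM ADEP and DMSO/no-enzyme controls.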
# * marks the source's active call; other numbers are inactive results; ? = inconclusive; / = not tested or not shown; [ ] = dose if it differs, or a comment. Unless noted, calls follow the shape of the dose curve; as a rule, active = well fitted curve in the direction sought with a large enough effect; inconclusive = small, poorly fitted or top-dose-only effect, or another doubt; inactive = no such curve, though single readings can be large; an effect the other way counts as inactive or inconclusive.
SMILES,NPSR antagonist,IL2 activator,PKM2 act,ClpP mod
Cn1cc(C(=O)N2CCN(C(=O)c3ccco3)CC2)c2c3ccccc3n(C)c2c1=O,-5%[46.1 µM],1,5%,14µM*
Cn1c(N)c(C(=O)CSc2ncn[nH]2)c(=O)n(C)c1=O,-7%[7.67 µM],-3,8%,/
CN(Cc1cccs1)C(=O)CN1CCN(S(=O)(=O)c2ccc3c(c2)OCCCO3)CC1,/,1,/,-2%
Cn1c(/C=N/O)nc2ccccc21,16%,4,12%,4%
Cn1c(=O)c2c(nc(Br)n2CC(=O)c2cccs2)n(C)c1=O,-12%[46.1 µM],1,3%,28µM*
O=C(NC1CCCCC1)N(CCO)Cc1cc2cc3c(cc2[nH]c1=O)OCCO3,5%[46.1 µM],-2,7%,?
O=C(Oc1ccc(Cl)c2cccnc12)c1ccco1,4µM*,-1,5%,-1%
CC(=O)Nc1ccc(OCC(=O)NCCc2ccc(Cl)cc2)cc1,-11%[46.1 µM],0,26%,-2%
COc1cccc(C(=O)N(Cc2cc3cc(C)ccc3[nH]c2=O)CC2CCCO2)c1 (stereo unspecified),-31%[46.1 µM],-1,8%,32µM*
O=C1c2ccccc2C(=O)c2c1oc(C(F)(F)F)c2C(=O)c1ccccc1,5µM*,2,-12%,1%
COc1ccc(NS(=O)(=O)c2cccc(C(=O)NNC(=O)c3cccn3C)c2)cc1,/,-1,-7%,-1%
O=C(OCc1ccc(C(=O)c2ccccc2)cc1)c1cccc(-c2nnc(-c3ccccc3)o2)c1,-8%[46.1 µM],-3,-5%,-2%
CC(C)C[C@H](NC(=O)C1CC(=O)N(c2ccc3c(c2)OCO3)C1)C(=O)NCc1ccco1 (stereo partly specified),/,1,/,2%
Cc1onc(-c2ccccc2Cl)c1C(=O)N1CCC(Cc2ccccc2)CC1,/,-3,/,/
Clc1ccc2nc(NCc3ccccc3)c3nncn3c2c1,/,/,/,-5%
O=C(Oc1cccc2cccnc12)c1ccco1,-5%[46.1 µM],-1,0%,1%
O=C(OC[C@@H]1CCCN2CCCC[C@H]12)c1cc2ccccc2oc1=O,7%,1,3%,25µM*
c1ccc(-c2nnc3sc(-c4csc5c4CCCC5)nn23)cc1,10µM*,-3,-28%,2%
CC(=O)N1C(C(=O)O)CSC1c1ccc(C)cc1 (stereo unspecified),1%[46.1 µM],-3,-4%,1%
Cc1nn2c(NCCCN3CCOCC3)c3c(nc2c1-c1ccccc1)CCC3,?,1,23%,71%
O=C(Cn1ncc2c3ccccc3n(Cc3ccccc3)c2c1=O)N1CCN(c2ncccn2)CC1,-15%[46.1 µM],-3,-6%,32µM*
CCn1nc(C)c(/C=N/NC(=O)c2ccoc2C)c1C,-1%[46.1 µM],-1,-29%,16µM*
Cc1ccc[n+](CC(=O)c2cc3ccccc3oc2=O)c1,2%[46.1 µM],-1,26%,?
CC(C)(C)Sc1ccc2nc3c(n2c1)CCCC3,-45%,1,2%,16µM*
Cc1ccc(NC(=O)CN(C)S(=O)(=O)c2ccc3[nH]c4c(c3c2)CCCC4)c(Cl)c1,/,/,/,-29%
SMILES,NPSR antagonist,IL2 activator,PKM2 act,ClpP mod
CCN(CC)c1nc2cc(OC)ccc2cc1C#N,-2%[46.1 µM],-1,2%,5%
CC(C)c1nn2c(=O)cc(COC(=O)c3ccccc3NC(=O)c3cccc(Cl)c3)nc2s1,/,/,/,10µM*
O=C(N/N=C/c1cc(Cl)cc([N+](=O)[O-])c1O)NC12CC3CC(CC(C3)C1)C2,10µM*,-2,2%,0%
COc1cc(NC(=O)COC(=O)[C@@H]2CCCN2S(=O)(=O)c2ccc(Cl)cc2)cc(OC)c1OC,-14%[46.1 µM],-2,1%,-1%
CN(C)S(=O)(=O)c1cccc(-n2sc3ccccc3c2=O)c1,-16%,0,2.8µM*,0%
O=C(Cn1ccc(C(F)(F)F)n1)NNC(=O)c1cccnc1,/,-3,-2%,1%
COc1cc2[nH]c(=O)n(CCC(=O)N3CCc4ccccc4C3)c(=O)c2cc1OC,-6%[46.1 µM],1,-5%,28µM*
CC(=O)N1CC(=O)N=C1SCC(=O)Nc1nc(C)c(-c2ccccc2)s1,-56%,0,20µM*,20µM*
COc1ccc(S(=O)(=O)N2CCN(Cc3ccccc3OC)CC2)cc1,/,-2,/,1%
COc1ccc(/C=N/NC(=O)c2ccccc2OC)cc1COc1ccc(C)cc1,/,-3,0%,25µM*
COc1ccc(C2Nc3ccccc3C(=O)N2c2ccc(C)cc2)cc1Cn1nc(C)c([N+](=O)[O-])c1C (stereo unspecified),?,-2,2%,-5%
COc1ccc(F)cc1NC(=O)C1CCN(c2nc(-c3ccc(OC)c(OC)c3)no2)CC1,/,/,/,-2%
COc1cc(SC)ccc1C(=O)N(C)Cc1ccccc1,1%[46.1 µM],0,1%,-2%
C=CC(=O)N1C/C(=C/c2ccccc2)C(=O)/C(=C\c2ccccc2)C1,/,-6,/,32µM*
COc1ccc(N2C(=O)c3ccccc3NC23CCC(C)CC3)cc1 (stereo unspecified),-10%[46.1 µM],-1,-6%,?
CC(=O)c1cccc(NC(=O)CSc2nc(=O)n(Cc3cccnc3)c3c2CCC3)c1,/,/,/,1%
CCOC(=O)c1sc2nc(CC(=O)OC)nc(NCC(=O)OC)c2c1C,-4%[46.1 µM],-3,-13%,20%
CCCC(=O)OCC(=O)NCc1ccc(Cl)cc1,6%,0,/,/
CCOc1ccc(NC(=O)CSc2nc3c(oc4ccccc43)c(=O)n2-c2ccccc2C)cc1,/,/,/,-10%
CCCCS(=O)(=O)/C=C\C=C/S(=O)(=O)CCCC,5µM*,0,15%,?
Cc1ccccc1-c1nnc(Cc2ccccc2)o1,9%,0,-6%,1%
Cc1cc(C)cc(NS(=O)(=O)c2ccc3c(c2)c(=O)n(C)c(=O)n3C)c1,-2%[46.1 µM],-2,?,1%
CNC(=O)c1cc(C)c(-c2ccccc2)s1,10%[46.1 µM],1,0%,32µM*
COc1ccc(C(C)(C)C)cc1NC(=O)c1[nH]c(C)c(C(C)=O)c1C,/,-1,18µM*,/
COc1ccc2nc(NC(=O)CSc3nnc(C)n3N)sc2c1,-9%,0,2%,3%
SMILES,NPSR antagonist,IL2 activator,PKM2 act,ClpP mod
COc1cccc(CNC(=O)C2CCN(S(=O)(=O)c3ccccc3)CC2)c1,-10%[46.1 µM],1,25µM*,-2%
COc1cccc(-c2nnc(-c3ccco3)o2)c1,3%,2,-18%,-1%
Cc1onc(-c2c(F)cccc2Cl)c1C(=O)Nc1nnc(-c2ccccc2)s1,-12%[46.1 µM],-2,8%,32µM*
CCOC(=O)CSc1nc2c(c(-c3ccc(C)o3)c1C#N)CCCC2,?,0,?,28µM*
CCC1(CC)Cc2ccccc2-c2nc(NCCCO)[nH]c(=O)c21,28%,-1,12%,/
Cc1ccc(C)c(/C=C/C(=O)c2ccccc(=O)c2O)c1,13µM*,1,17%,2%
NS(=O)(=O)c1cccc(NC(=O)c2cc(-c3cccs3)nc3ccccc23)c1,33%,0,0%,4%
COCC(=O)Nc1nnc(-c2cccs2)s1,-8%[46.1 µM],-1,-6%,?
